Experimental data taken from ChEMBL document CHEMBL2218924, “A broad activity screen in support of a chemogenomic map for kinase signalling research and drug discovery” (Biochem J, 2013).

Target: Tyrosine-protein kinase Fyn (Homo sapiens) (UniProt P06241)
Details: at 1 µM

Chain of Tyrosine-protein kinase Fyn (Homo sapiens) (P06241 2-537 limits assumed): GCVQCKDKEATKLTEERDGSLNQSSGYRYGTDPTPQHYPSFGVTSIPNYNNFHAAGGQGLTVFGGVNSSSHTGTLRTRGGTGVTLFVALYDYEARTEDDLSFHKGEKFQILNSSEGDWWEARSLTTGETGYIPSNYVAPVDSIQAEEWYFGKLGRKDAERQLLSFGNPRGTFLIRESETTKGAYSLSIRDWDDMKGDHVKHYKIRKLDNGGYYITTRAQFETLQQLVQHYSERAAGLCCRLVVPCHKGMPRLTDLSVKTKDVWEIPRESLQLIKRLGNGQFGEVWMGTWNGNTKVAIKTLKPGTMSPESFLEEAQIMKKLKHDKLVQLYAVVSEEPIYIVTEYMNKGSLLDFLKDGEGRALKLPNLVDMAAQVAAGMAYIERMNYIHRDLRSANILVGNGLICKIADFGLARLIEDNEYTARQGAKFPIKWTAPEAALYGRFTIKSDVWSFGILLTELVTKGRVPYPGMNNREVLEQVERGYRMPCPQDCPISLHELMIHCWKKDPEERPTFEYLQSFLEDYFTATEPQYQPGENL

SMILES	residual activity [%]
NC(=O)c1ccc(-c2nc(-c3ccc4c(c3)OCCO4)c(-c3ccccn3)[nH]2)cc1	81
COc1cc2ncnc(Nc3cccc(Cl)c3)c2cc1OC	41
Fc1ccc(-c2nc3n(c2-c2ccncc2)CCS3)cc1	92
O=S(=O)(NCCNC/C=C/c1ccc(Br)cc1)c1cccc2cnccc12	75
O=C1Nc2ccccc2/C1=C\c1c(Cl)[nH]c2ccccc12	81
CC(C)N(CCC(=O)c1ccc2ccccc2c1)Cc1ccccc1	88
Nc1ncnc2c1cnn2-c1ccccc1	79
CC(C)[C@H](CO)Nc1nc(Nc2cc(N)cc(Cl)c2)c2ncn(C(C)C)c2n1	9
CCN1/C(=C/C(C)=O)Sc2ccc(OC)cc21	80
N#Cc1c(NC(=O)c2cccc3ccccc23)sc2c1CCCC2	72
O=C(Nc1ccc(Cl)cc1)c1ccccc1NCc1ccncc1	102
CCCCc1c(-c2ccc(O)cc2)[nH]c2nccnc12	43
COc1cc2c(cc1OC)-c1n[nH]c(Nc3cccc(F)c3)c1C2	16
CC(C)(C)n1nc(Cc2cccc3ccccc23)c2c(N)ncnc21	30
CSc1nc(-c2ccc(F)cc2)c(-c2ccnc(NC(C)c3ccccc3)c2)[nH]1 (centres undefined)	87
Oc1cccc(-c2nc(N3CCOCC3)c3oc4ncccc4c3n2)c1	82

Target: Tyrosine-protein kinase Fyn (Homo sapiens) (UniProt P06241)
Details: at 10 µM

SMILES	residual activity [%]
NC(=O)c1ccc(-c2nc(-c3ccc4c(c3)OCCO4)c(-c3ccccn3)[nH]2)cc1	83
COc1cc2ncnc(Nc3cccc(Cl)c3)c2cc1OC	6
Fc1ccc(-c2nc3n(c2-c2ccncc2)CCS3)cc1	83
O=S(=O)(NCCNC/C=C/c1ccc(Br)cc1)c1cccc2cnccc12	55
O=c1c(-c2ccc(F)cc2)c(-c2ccncc2)[nH]n1-c1ccc(Cl)cc1	66
O=C1Nc2ccccc2/C1=C\c1c(Cl)[nH]c2ccccc12	59
NC(=O)c1cccc(-c2cc(Nc3ccc(OC(F)(F)F)cc3)ncn2)c1	78
CC(C)N(CCC(=O)c1ccc2ccccc2c1)Cc1ccccc1	88
Nc1ncnc2c1cnn2-c1ccccc1	58
CC(C)[C@H](CO)Nc1nc(Nc2cc(N)cc(Cl)c2)c2ncn(C(C)C)c2n1	0
N#Cc1c(NC(=O)c2cccc3ccccc23)sc2c1CCCC2	87
O=C(Nc1ccc(Cl)cc1)c1ccccc1NCc1ccncc1	70
CCCCc1c(-c2ccc(O)cc2)[nH]c2nccnc12	11
N#C/C(=C\c1ccc(O)c(O)c1)C(=O)NCc1ccccc1	80
COc1cc2c(cc1OC)-c1n[nH]c(Nc3cccc(F)c3)c1C2	0
CC(C)(C)n1nc(Cc2cccc3ccccc23)c2c(N)ncnc21	3
CSc1nc(-c2ccc(F)cc2)c(-c2ccnc(NC(C)c3ccccc3)c2)[nH]1 (centres undefined)	69
COc1ccc2c(c1)c(C1=C(c3c[nH]c4ccccc34)C(=O)NC1=O)cn2CCCN(C)C	60
Oc1cccc(-c2nc(N3CCOCC3)c3oc4ncccc4c3n2)c1	88

Target: T1, Mitogen-activated protein kinase kinase kinase kinase 2 (Homo sapiens) (UniProt Q12851)
T1 sequence (whole entry): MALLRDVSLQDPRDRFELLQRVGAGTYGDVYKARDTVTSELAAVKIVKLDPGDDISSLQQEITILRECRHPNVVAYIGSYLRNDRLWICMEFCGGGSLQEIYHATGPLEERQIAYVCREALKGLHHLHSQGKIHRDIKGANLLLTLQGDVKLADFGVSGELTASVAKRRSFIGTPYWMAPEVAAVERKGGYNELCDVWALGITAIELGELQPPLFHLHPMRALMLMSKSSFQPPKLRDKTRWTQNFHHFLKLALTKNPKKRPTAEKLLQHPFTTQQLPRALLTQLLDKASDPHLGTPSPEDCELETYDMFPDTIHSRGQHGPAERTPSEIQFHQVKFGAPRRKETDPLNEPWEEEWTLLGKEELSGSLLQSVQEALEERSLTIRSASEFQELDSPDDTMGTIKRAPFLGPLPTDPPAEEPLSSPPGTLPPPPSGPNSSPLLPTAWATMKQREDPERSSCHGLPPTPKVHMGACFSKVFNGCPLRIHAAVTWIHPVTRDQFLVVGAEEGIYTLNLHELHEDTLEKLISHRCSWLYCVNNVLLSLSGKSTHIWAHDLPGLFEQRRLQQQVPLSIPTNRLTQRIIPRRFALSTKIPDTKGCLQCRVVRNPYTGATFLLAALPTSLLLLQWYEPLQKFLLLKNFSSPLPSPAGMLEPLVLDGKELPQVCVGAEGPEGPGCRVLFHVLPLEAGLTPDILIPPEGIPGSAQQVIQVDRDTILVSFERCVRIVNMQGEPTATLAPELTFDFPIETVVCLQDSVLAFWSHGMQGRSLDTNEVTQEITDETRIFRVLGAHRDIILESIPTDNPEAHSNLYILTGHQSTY
Details: at 1 µM

SMILES	residual activity [%]
O=C1NC(=O)C(c2cn(CCCn3ccnc3)c3ccccc23)=C1Nc1ccccc1	54
Nc1nccc(-c2c(-c3ccc(F)cc3)ncn2C2CCNCC2)n1	82
O=S(=O)(NCCNC/C=C/c1ccc(Br)cc1)c1cccc2cnccc12	76
COc1ccc(Cl)cc1NC(=O)Nc1cc(C)nc2ccccc12	93
CC(C)N(CCC(=O)c1ccc2ccccc2c1)Cc1ccccc1	82
Nc1ncnc2c1cnn2-c1ccccc1	100
CCN1/C(=C/C(C)=O)Sc2ccc(OC)cc21	74
N#C/C(=C1/Nc2ccccc2S1)c1ccnc(NCCc2cccnc2)n1	79
CCCCc1c(-c2ccc(O)cc2)[nH]c2nccnc12	7
O=C(c1ccccc1)c1ccc(N2CCOCC2)cc1O	95
CC(C)(C)c1nc2c3ccc(F)cc3c3c(=O)[nH]ccc3c2[nH]1	19
NCCNc1ncc(C(N)=O)c(Nc2cccc(C(F)(F)F)c2)n1	13
CSc1nc(-c2ccc(F)cc2)c(-c2ccnc(NC(C)c3ccccc3)c2)[nH]1 (centres undefined)	75
O=C(Nc1nc2ccccc2n1CCN1CCOCC1)c1cccc([N+](=O)[O-])c1	70
COc1ccc2c(c1)c(C1=C(c3c[nH]c4ccccc34)C(=O)NC1=O)cn2CCCN(C)C	75

Target: T1, Mitogen-activated protein kinase kinase kinase kinase 2 (Homo sapiens)
Details: at 10 µM

SMILES	residual activity [%]
NC(=O)c1ccc(-c2nc(-c3ccc4c(c3)OCCO4)c(-c3ccccn3)[nH]2)cc1	94
COc1cc2ncnc(Nc3cccc(Cl)c3)c2cc1OC	50
O=C1NC(=O)C(c2cn(CCCn3ccnc3)c3ccccc23)=C1Nc1ccccc1	13
Fc1ccc(-c2nc3n(c2-c2ccncc2)CCS3)cc1	83
Nc1nccc(-c2c(-c3ccc(F)cc3)ncn2C2CCNCC2)n1	61
O=S(=O)(NCCNC/C=C/c1ccc(Br)cc1)c1cccc2cnccc12	42
COc1ccc(Cl)cc1NC(=O)Nc1cc(C)nc2ccccc12	77
O=C1Nc2ccccc2/C1=C\c1c(Cl)[nH]c2ccccc12	69
NC(=O)c1cccc(-c2cc(Nc3ccc(OC(F)(F)F)cc3)ncn2)c1	88
COc1ccc(COc2ccc(Cc3cnc(N)nc3N)cc2OC)cc1	63
CC(C)N(CCC(=O)c1ccc2ccccc2c1)Cc1ccccc1	80
CCN1/C(=C/C(C)=O)Sc2ccc(OC)cc21	55
N#Cc1c(NC(=O)c2cccc3ccccc23)sc2c1CCCC2	90
N#C/C(=C1/Nc2ccccc2S1)c1ccnc(NCCc2cccnc2)n1	18
O=C(Nc1ccc(Cl)cc1)c1ccccc1NCc1ccncc1	58
CCCCc1c(-c2ccc(O)cc2)[nH]c2nccnc12	4
N#C/C(=C\c1ccc(O)c(O)c1)C(=O)NCc1ccccc1	85
COc1cc2c(cc1OC)-c1n[nH]c(Nc3cccc(F)c3)c1C2	44
O=C(c1ccccc1)c1ccc(N2CCOCC2)cc1O	89
O=S(=O)(c1cccc2cnccc12)N1CCCNCC1	83
CC(C)(C)c1nc2c3ccc(F)cc3c3c(=O)[nH]ccc3c2[nH]1	11
O=c1cc(N2CCOCC2)oc2c(-c3ccccc3)cccc12	70
CCOc1nc(NC(=O)Cc2cc(OC)ccc2OC)cc(N)c1C#N	72
NCCNc1ncc(C(N)=O)c(Nc2cccc(C(F)(F)F)c2)n1	0
CC(C)(C)n1nc(Cc2cccc3ccccc23)c2c(N)ncnc21	44
CSc1nc(-c2ccc(F)cc2)c(-c2ccnc(NC(C)c3ccccc3)c2)[nH]1 (centres undefined)	56
O=C(Nc1nc2ccccc2n1CCN1CCOCC1)c1cccc([N+](=O)[O-])c1	67
COc1ccc2c(c1)c(C1=C(c3c[nH]c4ccccc34)C(=O)NC1=O)cn2CCCN(C)C	30
Oc1cccc(-c2nc(N3CCOCC3)c3oc4ncccc4c3n2)c1	85
